Assay results reported in PubChem BioAssay (EPA / NIEHS).
Values joined by “and” are separate entries in the source; they are usually repeats but may differ in a detail not shown here. Identical values can stand only once. Where a structure was tested more than once in an assay, its records may differ in their call. Active and inactive are the calls of the source. The calls were made as follows: active = hit-call score of the fitted dose curve at least 0.9, where 1 is the maximum; inactive = score below 0.9.

Legend:
[1] = IUF_NPC2c_oligodendrocyte_migration_120hr: Leibniz Research Institute for Environmental Medicine (IUF) 120-hour Neural Progenitor Cell Migration Assay for Oligodendrocyte Migration (NPC2c) (AID 2284297);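 also: O4-positive oligodendrocyte migration distance divided by radial glia migration distance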
Outline: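 Primary hNPC spheres migrating on extracellular matrix, exposed five days to a 7-point dilution series with solvent control. Oligodendrocyte migration was scored by high-content imaging of O4 immunostaining and expressed relative to radial glia distance.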

[2] = IUF_NPC2a_radial_glia_migration_120hr: Leibniz Research Institute for Environmental Medicine (IUF) 120-hour Neural Progenitor Cell Migration Assay for Radial Glia Migration (NPC2a) (AID 2284298)
Outline: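 In this multiplexed test, fetal hNPC spheres migrate radially on poly-D-lysine/laminin in N2 medium (37C, 5% CO2, pH 7.2-7.6) under continuous compound exposure over five days. Migration is scored at 120 h from automated Hoechst nuclear imaging.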

[3] = IUF_NPC2a_radial_glia_migration_72hr: Leibniz Research Institute for Environmental Medicine (IUF) 72-hour Neural Progenitor Cell Migration Assay for Radial Glia Migration (NPC2a) (AID 2284299)
Outline: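 Migration out of plated human neural progenitor spheres is scored at 72 h as the distance in um from the sphere core edge to the edge of the migration area. Values are the mean of four manual measurements per well, normalised to DMSO.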

[4] = read-out: Intercellular Adhesion Molecule 1 (ICAM1), ICAM1 (gene 3383); test: BSK_BE3C_ICAM1: BioMAP Diversity Plus: BE3C Assay for Intercellular Adhesion Molecule 1 (ICAM1) Biomarker Activity (AID 2284278); conditions: primary human bronchial epithelial cells
Outline: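 Measured by ELISA: ICAM-1 expressed by primary human bronchial epithelial cells 24 h after compound treatment, with upward-direction fitting versus DMSO vehicle.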

[5] = read-out: Interferon-inducible T-cell alpha chemoattractant (ITAC), CXCL11 (gene 6373); test: BSK_BE3C_ITAC: BioMAP Diversity Plus: BE3C Assay for Interferon-inducible T-cell alpha chemoattractant (ITAC) Biomarker Activity (AID 2284279); conditions: primary human bronchial epithelial cells
Outline: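 ELISA read-out of I-TAC after 24 h chemical dosing of human lung primary bronchial epithelial cells; gain-of-signal fit vs DMSO baseline. Parallel SRB total-protein staining (0.1% SRB, 10% TCA fixation, 560 nm) assessed cytotoxicity.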

[6] = read-out: Interleukin-8 (IL8), CXCL8 (gene 3576); test: BSK_BE3C_IL8: BioMAP Diversity Plus: BE3C Assay for Interleukin-8 (IL8) Biomarker Activity (AID 2284280); conditions: primary human bronchial epithelial cells
Outline: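 IL-8 signal gain, normalised to DMSO vehicle, was scored after a 24 h chemical exposure of primary human bronchial epithelial cells, with detection by ELISA.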

[7] = read-out: Epidermal growth factor receptor (EGFR), EGFR (gene 1956); test: BSK_BE3C_EGFR: BioMAP Diversity Plus: BE3C Assay for Epidermal growth factor receptor (EGFR) Biomarker Activity (AID 2284281); conditions: primary human bronchial epithelial cells
Outline: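 Compound is added to human bronchial epithelial cells, cells incubate 24 h, then EGFR is detected by ELISA. Values reflect positive-direction fitting relative to DMSO.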

KRT18 (gene 3875) = test: BSK_BE3C_Keratin818: BioMAP Diversity Plus: BE3C Assay for Keratin 818 Biomarker Activity (AID 2284282); conditions: primary human bronchial epithelial cells
Outline: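 BE3C: human bronchial epithelial primary cells, 24 h exposure, Keratin 8/18 ELISA; DMSO = negative control/baseline; cytotoxicity by parallel SRB stain (0.1% SRB after 10% TCA fixation, 560 nm).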

[8] = read-out: Plasminogen activator inhibitor-1 (PAI1), SERPINE1 (gene 5054); test: BSK_CASM3C_PAI1: BioMAP Diversity Plus: CASM3C Assay for Plasminogen activator inhibitor-1 (PAI1) Biomarker Activity (AID 2284284); conditions: primary human coronary artery smooth muscle cells;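 also: PAI-1 protein level measured by ELISA 24 h after dosing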
[9] = read-out: Thrombomodulin, THBD (gene 7056); test: BSK_LPS_Thrombomodulin: BioMAP Diversity Plus: LPS Assay for Thrombomodulin Biomarker Activity (AID 2284296); conditions: primary human HUVEC with PBMC
Outline: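 Human umbilical vein endothelial cells co-cultured with PBMC and stimulated with LPS; cell-surface thrombomodulin measured by ELISA 24 hours after compound. Gain or loss versus DMSO; cytotoxicity checked by SRB staining in parallel cultures.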

[10] = read-out: urokinase Plasminogen Activator (uPA), PLAU (gene 5328); test: BSK_BF4T_uPA: BioMAP Diversity Plus: BF4T Assay for urokinase Plasminogen Activator (uPA) Biomarker Activity (AID 2284275); conditions: primary human bronchial epithelial cells with fibroblasts
Outline: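 Co-culture of human bronchial epithelial cells and dermal fibroblasts; uPA quantified by ELISA 24 hours after dosing, fitted relative to DMSO. Parallel SRB total-protein staining assessed overt cytotoxicity.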

[11] = read-out: Matrix Metallopeptidase 9 (MMP9), MMP9 (gene 4318); test: BSK_BF4T_MMP9: BioMAP Diversity Plus: BF4T Assay for Matrix Metallopeptidase 9 (MMP9) Biomarker Activity (AID 2284276); conditions: primary human bronchial epithelial cells with fibroblasts
Outline: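 Co-culture of human bronchial epithelial cells and dermal fibroblasts dosed for 24 h; MMP-9 quantified by ELISA and fitted upward versus DMSO. Cytotoxicity monitored in parallel cultures by SRB total-protein staining at the biomarker time point.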

[12] = read-out: Interleukin-8 (IL8), CXCL8 (gene 3576); test: BSK_IMphg_IL8: BioMAP Diversity Plus: IMphg Assay for Interleukin-8 (IL8) Biomarker Activity (AID 2284277); conditions: primary human endothelial cells with macrophages
Outline: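 Co-culture of human venular endothelial cells and macrophages exposed to chemicals for 24 h; IL-8 quantified by ELISA and compared against the DMSO baseline, with SRB total-protein staining in parallel cultures for cytotoxicity.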

[13] = read-out: Vascular cell adhesion molecule 1 (VCAM1), VCAM1 (gene 7412); test: BSK_IMphg_VCAM1: BioMAP Diversity Plus: IMphg Assay for Vascular cell adhesion molecule 1 (VCAM1) Biomarker Activity (AID 2284286); conditions: primary human endothelial cells with macrophages
Outline: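 Human venular endothelial cells co-cultured with macrophages; VCAM-1 quantified by ELISA 24 h after dosing, fitted in the positive direction against DMSO. Cytotoxicity was checked in parallel cultures by SRB total-protein staining (0.1% SRB after 10% TCA fixation, 560 nm).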

CD40, CD40 (gene 958) = test: BSK_IMphg_CD40: BioMAP Diversity Plus: IMphg Assay for CD40 Biomarker Activity (AID 2284288); conditions: primary human endothelial cells with macrophages
Outline: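 Venular endothelial cells co-cultured with macrophages (human primary), CD40 measured by ELISA 24 h after dosing. Positive-direction fit vs DMSO baseline; cytotoxicity tracked by SRB total-protein staining in parallel cultures.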

[14] = read-out: E-selectin (Homo sapiens) (UniProt P16581); test: BSK_IMphg_ESelectin: BioMAP Diversity Plus: IMphg Assay for Eselectin Biomarker Activity (AID 2284291); conditions: primary human endothelial cells with macrophages
Outline: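 Human venular endothelial cell–macrophage co-culture, E-selectin measured by ELISA 24 h after chemical dosing. Signal fitted in the positive direction against DMSO as negative control and baseline.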

[15] = BSK_IMphg_SRB: Viability Assessment in the BioMAP Diversity Plus: IMphg Assay (AID 2284292); conditions: primary human endothelial cells with macrophages;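 also: measured one day after compound addition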
Outline: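 Human venular endothelial cells with macrophages, 24 h after chemical dosing; total protein by 0.1% SRB staining after 10% TCA fixation, read at 560 nm. Positive-direction fitting versus DMSO baseline.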

[16] = read-out: Macrophage colony-stimulating factor (MCSF), CSF1 (gene 1435); test: BSK_IMphg_MCSF: BioMAP Diversity Plus: IMphg Assay for Macrophage colony-stimulating factor (MCSF) Biomarker Activity (AID 2284293); conditions: primary human endothelial cells with macrophages
Outline: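 Co-culture of human venular endothelial cells and macrophages, 24 hours of chemical exposure. M-CSF quantified by ELISA, with parallel SRB total-protein staining for cytotoxicity; activity fitted relative to DMSO.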

[17] = read-out: Interleukin-10 (IL10), IL10 (gene 3586); test: BSK_IMphg_IL10: BioMAP Diversity Plus: IMphg Assay for Interleukin-10 (IL10) Biomarker Activity (AID 2284294); conditions: primary human endothelial cells with macrophages
Outline: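 Human venular endothelial cells cocultured with macrophages, dosed 24 h; IL-10 measured by ELISA, activity relative to DMSO. Cytotoxicity assessed in parallel cultures by sulforhodamine B total-protein staining.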

[18] = BSK_IMphg_SRB.Mphg: Macrophage Viability Assessment in the BioMAP Diversity Plus: IMphg Assay (AID 2284295); conditions: primary human endothelial cells with macrophages
Outline: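 Venular endothelial cells co-cultured with macrophages, read 24 h after dosing. Total protein measured by 0.1% SRB staining after 10% TCA fixation, absorbance at 560 nm. Fitted in positive direction against DMSO baseline.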

Measured: AC50

Chain of E-selectin (Homo sapiens) (P16581 whole entry, looked up): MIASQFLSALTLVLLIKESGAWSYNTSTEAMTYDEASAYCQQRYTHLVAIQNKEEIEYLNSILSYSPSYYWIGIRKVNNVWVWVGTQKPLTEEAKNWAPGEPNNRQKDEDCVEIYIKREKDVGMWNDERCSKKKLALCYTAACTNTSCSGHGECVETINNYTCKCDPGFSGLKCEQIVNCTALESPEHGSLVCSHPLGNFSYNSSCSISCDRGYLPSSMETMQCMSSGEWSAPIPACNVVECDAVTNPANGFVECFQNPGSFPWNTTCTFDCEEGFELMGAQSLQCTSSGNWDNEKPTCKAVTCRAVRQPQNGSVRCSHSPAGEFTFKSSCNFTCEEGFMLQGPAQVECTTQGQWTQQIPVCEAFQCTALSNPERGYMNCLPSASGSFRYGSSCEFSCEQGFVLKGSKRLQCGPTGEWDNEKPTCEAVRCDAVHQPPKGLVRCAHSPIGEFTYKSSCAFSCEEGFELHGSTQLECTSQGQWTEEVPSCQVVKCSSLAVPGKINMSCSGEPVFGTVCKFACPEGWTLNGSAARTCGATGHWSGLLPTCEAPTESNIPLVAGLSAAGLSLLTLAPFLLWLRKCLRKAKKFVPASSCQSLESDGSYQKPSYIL

CC(=O)Nc1ccc(O)cc1
inactive: [1] | [2] | [3]

Oc1ccc(Cc2ccccc2O)cc1
inactive: [4] | [5] | [6] | [7] | KRT18 (gene 3875) | [8] | [9]

O=C(CC(=O)C(F)(F)C(F)(F)C(F)(F)F)c1cccs1
active: [10] 46.4 µM and 35.8 µM | [11] 28.8 µM and 22.4 µM | [12] 22400 nM | [4] 42.2 µM and 35.1 µM | [5] 24.7 µM and 24.1 µM | [6] 48.2 µM and 55.2 µM | [7] 30 µM and 20.5 µM | KRT18 (gene 3875) 10.8 µM and 14.7 µM | [13] 50.5 µM and 43.4 µM | [14] 40.3 µM and 42 µM | [15] 44.9 µM and 39.7 µM | [17] 22 µM and 29.2 µM | [18] 43.1 µM and 42.7 µM | [9] 55.5 µM and 54.2 µM
inactive: [12] | [8] | CD40, CD40 (gene 958) | [16]

OCC(F)(F)C(F)(F)C(F)(F)C(F)(F)C(F)(F)C(F)(F)C(F)(F)C(F)(F)C(F)(F)C(F)(F)C(F)(F)F
inactive: [10] | [11] | [12] | [4] | [5] | [6] | [7] | KRT18 (gene 3875) | [8] | [13] | [15] | [16] | [17] | [9]
active: [12] 216 nM | [6] 224 nM | CD40, CD40 (gene 958) 1350 nM | [14] 155 nM and 396 nM | [17] 835 nM | [18] 550 nM and 521 nM

O=P(O)(O)CCC(F)(F)C(F)(F)C(F)(F)C(F)(F)C(F)(F)C(F)(F)C(F)(F)C(F)(F)F
inactive: [10] | [11] | [12] | [4] | [5] | [6] | [7] | KRT18 (gene 3875) | [8] | [13] | CD40, CD40 (gene 958) | [15] | [16] | [18] | [9]
active: [12] 40100 nM | [14] 37.8 µM and 34.5 µM | [17] 39.7 µM and 31.3 µM
